Test results taken from the supplement of paper PMC8728848.
Many of the other results were omitted from the sample, so the strongest signals are more common in it than they were.

Legend:
Test in all cases: glycan array binding signal (z-score within array); higher = stronger binding
Conditions in all cases: glycan notation: IUPAC condensed, linker removed
[1] = target: Fuc(a1-2)Gal(b1-3)GalNAc(a1-3)[Fuc(a1-2)]Gal(b1-4)Glc
Summary of the method: (§1)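 The Consortium for Functional Glycomics database supplied 3228 glycan arrays, of which those lacking an available protein sequence were dropped. The binding signal, a within-array Z-score, was averaged across arrays of the same protein sequence and across linkers. Negative scores can be read as non-binding.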

[2] = target: Fuc(a1-2)Gal(b1-3)GlcNAc(b1-2)Man(a1-3)[Fuc(a1-2)Gal(b1-3)GlcNAc(b1-2)Man(a1-6)]Man(b1-4)GlcNAc(b1-4)GlcNAc
Summary of the method: as §1

[3] = target: Fuc(a1-2)Gal(b1-4)Glc6S
Summary of the method: as §1

[4] = target: Fuc(a1-2)Gal(b1-4)GlcNAc6S
Summary of the method: as §1

[5] = target: Fuc(a1-2)[Gal(a1-3)]Gal(b1-3)GlcNAc
Summary of the method: as §1

[6] = target: Fuc(a1-2)[Gal(a1-3)]Gal(b1-3)GlcNAc(b1-6)GalNAc
Summary of the method: as §1

[7] = target: Fuc(a1-2)[Gal(a1-3)]Gal(b1-4)GlcNAc(b1-2)Man(a1-3)[Fuc(a1-2)[Gal(a1-3)]Gal(b1-4)GlcNAc(b1-2)Man(a1-6)]Man(b1-4)GlcNAc(b1-4)GlcNAc
Summary of the method: as §1

[8] = target: Fuc(a1-2)[GalNAc(a1-3)]Gal
Summary of the method: as §1

[9] = target: Fuc(a1-2)[GalNAc(a1-3)]Gal(b1-4)GlcNAc(b1-3)GalNAc
Summary of the method: as §1

[10] = target: Gal(a1-3)Gal(b1-3)GlcNAc(b1-2)Man(a1-3)[Gal(a1-3)Gal(b1-3)GlcNAc(b1-2)Man(a1-6)]Man(b1-4)GlcNAc(b1-4)GlcNAc
Summary of the method: as §1

[11] = target: Gal(a1-4)Gal(b1-4)GlcNAc(b1-3)Gal(b1-4)Glc
Summary of the method: as §1

[12] = target: Gal(b1-3)GalNAc(b1-3)Gal
Summary of the method: as §1

[13] = target: Gal(b1-3)GlcNAc(b1-3)Gal(b1-4)GlcNAc
Summary of the method: as §1

[14] = target: Gal(b1-3)GlcNAc(b1-3)Gal(b1-4)GlcNAc(b1-2)[Gal(b1-3)GlcNAc(b1-3)Gal(b1-4)GlcNAc(b1-6)]Man(a1-6)[Gal(b1-3)GlcNAc(b1-3)Gal(b1-4)GlcNAc(b1-2)Man(a1-3)]Man(b1-4)GlcNAc(b1-4)[Fuc(a1-6)]GlcNAc
Summary of the method: as §1

[15] = target: Gal(b1-3)[Fuc(a1-4)]GlcNAc(b1-3)Gal(b1-3)[Fuc(a1-4)]GlcNAc
Summary of the method: as §1

[16] = target: Gal(b1-4)GlcNAc(b1-2)[Gal(b1-4)GlcNAc(b1-6)]Man(a1-6)[GlcNAc(b1-4)][Gal(b1-4)GlcNAc(b1-2)[Gal(b1-4)GlcNAc(b1-4)]Man(a1-3)]Man(b1-4)GlcNAc(b1-4)[Fuc(a1-6)]GlcNAc
Summary of the method: as §1

[17] = target: Gal(b1-4)GlcNAc(b1-3)Gal(b1-4)GlcNAc(b1-3)Gal(b1-4)GlcNAc(b1-2)Man(a1-3)[Gal(b1-4)GlcNAc(b1-3)Gal(b1-4)GlcNAc(b1-3)Gal(b1-4)GlcNAc(b1-2)Man(a1-6)]Man(b1-4)GlcNAc(b1-4)GlcNAc
Summary of the method: as §1

[18] = target: Gal(b1-4)GlcNAc(b1-3)Gal(b1-4)GlcNAc(b1-3)Gal(b1-4)GlcNAc(b1-3)Gal(b1-4)GlcNAc(b1-2)Man(a1-3)[Gal(b1-4)GlcNAc(b1-3)Gal(b1-4)GlcNAc(b1-3)Gal(b1-4)GlcNAc(b1-3)Gal(b1-4)GlcNAc(b1-2)Man(a1-6)]Man(b1-4)GlcNAc(b1-4)[Fuc(a1-6)]GlcNAc
Summary of the method: as §1

[19] = target: Gal(b1-4)GlcNAc(b1-3)Gal(b1-4)GlcNAc(b1-3)[Gal(b1-4)GlcNAc(b1-3)Gal(b1-4)GlcNAc(b1-6)]GalNAc
Summary of the method: as §1

[20] = target: Gal(b1-4)GlcNAc(b1-3)[Fuc(a1-3)GlcNAc(b1-6)]Gal(b1-4)Glc
Summary of the method: as §1

[21] = target: Gal3S(b1-3)[Fuc(a1-4)]GlcNAc
Summary of the method: as §1

[22] = target: Gal6P(b1-4)GlcNAc
Summary of the method: as §1

[23] = target: GalNAc(b1-3)Gal(a1-4)Gal(b1-4)GlcNAc(b1-3)Gal(b1-4)Glc
Summary of the method: as §1

[24] = target: GalNAc(b1-3)GalNAc
Summary of the method: as §1

[25] = target: GlcNAc(a1-4)Gal(b1-4)GlcNAc
Summary of the method: as §1

[26] = target: GlcNAc(a1-4)Gal(b1-4)GlcNAc(b1-3)Gal(b1-4)Glc
Summary of the method: as §1

[27] = target: GlcNAc(a1-4)Gal(b1-4)GlcNAc(b1-3)Gal(b1-4)GlcNAc
Summary of the method: as §1

[28] = target: GlcNAc(a1-4)Gal(b1-4)GlcNAc(b1-3)Gal(b1-4)GlcNAc(b1-3)Gal(b1-4)GlcNAc
Summary of the method: as §1

[29] = target: GlcNAc(b1-2)[GlcNAc(b1-6)]Man(a1-6)[GlcNAc(b1-4)][GlcNAc(b1-2)Man(a1-3)]Man(b1-4)GlcNAc(b1-4)GlcNAc
Summary of the method: as §1

[30] = target: GlcNAc(b1-3)Gal(b1-4)GlcNAc(b1-3)Gal(b1-4)GlcNAc(b1-2)Man(a1-3)[GlcNAc(b1-3)Gal(b1-4)GlcNAc(b1-3)Gal(b1-4)GlcNAc(b1-2)Man(a1-6)]Man(b1-4)GlcNAc(b1-4)[Fuc(a1-6)]GlcNAc
Summary of the method: as §1

[31] = target: GlcNAc(b1-3)Gal(b1-4)GlcNAc(b1-3)Gal(b1-4)GlcNAc(b1-3)GalNAc
Summary of the method: as §1

[32] = target: GlcNAc(b1-4)[GlcNAc(b1-6)]GalNAc
Summary of the method: as §1

[33] = target: GlcNAc(b1-6)GalNAc
Summary of the method: as §1

[34] = target: Man(a1-2)Man(a1-6)[Man(a1-3)]Man(a1-6)[Man(a1-2)Man(a1-2)Man(a1-3)]Man
Summary of the method: as §1

[35] = target: Man(b1-4)GlcNAc
Summary of the method: as §1

[36] = target: Neu5Ac(a2-3)Gal(b1-3)GlcNAc(b1-2)Man(a1-3)[GlcNAc(b1-4)][Neu5Ac(a2-3)Gal(b1-3)GlcNAc(b1-2)Man(a1-6)]Man(b1-4)GlcNAc(b1-4)GlcNAc
Summary of the method: as §1

[37] = target: Neu5Ac(a2-3)Gal(b1-4)GlcNAc(b1-2)Man(a1-3)[Neu5Ac(a2-3)Gal(b1-4)GlcNAc(b1-2)Man(a1-6)]Man(b1-4)GlcNAc(b1-4)GlcNAc
Summary of the method: as §1

[38] = target: Neu5Ac(a2-3)Gal(b1-4)GlcNAc(b1-3)Gal(b1-4)GlcNAc(b1-3)Gal(b1-4)GlcNAc(b1-2)Man(a1-3)[Neu5Ac(a2-3)Gal(b1-4)GlcNAc(b1-3)Gal(b1-4)GlcNAc(b1-3)Gal(b1-4)GlcNAc(b1-2)Man(a1-6)]GalNAc
Summary of the method: as §1

[39] = target: Neu5Ac(a2-3)Gal(b1-4)GlcNAc(b1-6)GalNAc
Summary of the method: as §1

[40] = target: Neu5Ac(a2-3)[GalNAc(b1-4)]Gal(b1-4)Glc
Summary of the method: as §1

[41] = target: Neu5Ac(a2-6)Gal(b1-4)GlcNAc(b1-2)Man(a1-3)Man(b1-4)GlcNAc(b1-4)GlcNAc
Summary of the method: as §1

[42] = target: Neu5Ac(a2-6)Gal(b1-4)GlcNAc(b1-2)Man(a1-3)[Neu5Ac(a2-3)Gal(b1-4)GlcNAc(b1-2)Man(a1-6)]Man(b1-4)GlcNAc(b1-4)GlcNAc
Summary of the method: as §1

[43] = target: Neu5Ac(a2-6)Gal(b1-4)GlcNAc(b1-3)Gal(b1-4)GlcNAc(b1-3)Gal(b1-4)GlcNAc(b1-2)Man(a1-3)[Neu5Ac(a2-6)Gal(b1-4)GlcNAc(b1-3)Gal(b1-4)GlcNAc(b1-3)Gal(b1-4)GlcNAc(b1-2)Man(a1-6)]GalNAc
Summary of the method: as §1

[44] = target: Neu5Ac(a2-6)Gal(b1-4)GlcNAc(b1-6)[Gal(b1-3)GlcNAc(b1-3)]Gal(b1-4)Glc
Summary of the method: as §1

[45] = target: Neu5Ac(a2-6)GlcNAc(b1-4)GlcNAc
Summary of the method: as §1

[46] = target: Neu5Ac(a2-8)Neu5Ac(a2-3)Gal(b1-3)GalNAc(b1-4)[Neu5Ac(a2-3)]Gal(b1-4)Glc
Summary of the method: as §1

[47] = target: Neu5Ac(a2-8)Neu5Ac(a2-3)[Gal(b1-3)GalNAc(b1-4)]Gal(b1-4)Glc
Summary of the method: as §1

B1: AFL6 (Aspergillus fumigatus), Q4WKJ1 (protein)
chain: MSFHLTAEDIRIEDGHRLVARLRNADGDLQDASIDLNTCLGNDNGHFQWDGVDFSHSAQDVHFAIEGGGQVPVLRAQLANQDGEFQDADVNLSERIENINGEFVFH
- glycan array binding signal (z-score) [1]: -0.421
- glycan array binding signal (z-score) [2]: 2.45
- glycan array binding signal (z-score) [3]: -0.234
- glycan array binding signal (z-score) [4]: -0.334
- glycan array binding signal (z-score) [5]: -0.417
- glycan array binding signal (z-score) [6]: -0.178
- glycan array binding signal (z-score) [7]: 0.717
- glycan array binding signal (z-score) [8]: 0.228
- glycan array binding signal (z-score) [9]: -0.656
- glycan array binding signal (z-score) [10]: 0.406
- glycan array binding signal (z-score) [11]: 0.039
- glycan array binding signal (z-score) [12]: -0.263
- glycan array binding signal (z-score) [13]: -0.706
- glycan array binding signal (z-score) [14]: 1.91
- glycan array binding signal (z-score) [15]: -0.509
- glycan array binding signal (z-score) [16]: -0.245
- glycan array binding signal (z-score) [17]: 2.41
- glycan array binding signal (z-score) [18]: 2.99
- glycan array binding signal (z-score) [19]: 4.09
- glycan array binding signal (z-score) [20]: -0.272
- glycan array binding signal (z-score) [21]: -0.44
- glycan array binding signal (z-score) [22]: -0.655
- glycan array binding signal (z-score) [23]: -0.055
- glycan array binding signal (z-score) [24]: -0.414
- glycan array binding signal (z-score) [25]: 2.64
- glycan array binding signal (z-score) [26]: 2.89
- glycan array binding signal (z-score) [27]: 3.58
- glycan array binding signal (z-score) [28]: 3.77
- glycan array binding signal (z-score) [29]: -0.56
- glycan array binding signal (z-score) [30]: 2.48
- glycan array binding signal (z-score) [31]: -0.176
- glycan array binding signal (z-score) [32]: -0.154
- glycan array binding signal (z-score) [33]: -0.476
- glycan array binding signal (z-score) [34]: -0.466
- glycan array binding signal (z-score) [35]: -0.133
- glycan array binding signal (z-score) [36]: -0.296
- glycan array binding signal (z-score) [37]: 0.029
- glycan array binding signal (z-score) [38]: 4.83
- glycan array binding signal (z-score) [39]: 0.04
- glycan array binding signal (z-score) [40]: 0.054
- glycan array binding signal (z-score) [41]: 0.065
- glycan array binding signal (z-score) [42]: -0.35
- glycan array binding signal (z-score) [43]: 3.09
- glycan array binding signal (z-score) [44]: 0.854
- glycan array binding signal (z-score) [45]: -0.135
- glycan array binding signal (z-score) [46]: -0.5
- glycan array binding signal (z-score) [47]: -0.306
